Measurements published in PubChem BioAssay (NCI).
About 83,000 compounds went through this panel and 20% of them were active in at least one assay; those are over-represented in the sample as a whole.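 In brief: 96-well plates, 48 h treatment, single concentration, percent growth endpoint.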 Unmarked numbers belong to inactive results. Calls of active or inactive are those of the source. Rule for the calls: active = growth percent below 10; inactive = the rest.

Experiments:
Test in all cases: NCI-60 one-dose screen, 48 h (100 = growth as untreated, 0 = no growth, -100 = all killed)
Settings in all cases: 10 µM unless noted
[1] = tested on: NCI-H23 lung
[2] = tested on: NCI-H226 lung
[3] = tested on: NCI-H322M lung
[4] = tested on: HOP-62 NSCLC
[5] = tested on: NCI-H460 lung
[6] = tested on: HOP-92 NSCLC
[7] = tested on: NCI-H522 lung
[8] = tested on: A549/ATCC NSCLC
[9] = tested on: 786-0 renal
[10] = tested on: COLO 205 colon
[11] = tested on: DU-145 prostate
[12] = tested on: K-562 leukemia
[13] = tested on: MALME-3M melanoma
[14] = tested on: MDA-MB-231 breast
[15] = tested on: RXF 393 renal
[16] = tested on: SF-268 CNS
[17] = tested on: SF-295 CNS
[18] = tested on: SF-539 CNS
[19] = tested on: UACC-257 melanoma
[20] = tested on: M14 melanoma

Structure (SMILES) | growth [1] | growth [2] | growth [3] | growth [4] | growth [5] | growth [6] | growth [7] | growth [8] | growth [9] | growth [10] | growth [11] | growth [12] | growth [13] | growth [14] | growth [15] | growth [16] | growth [17] | growth [18] | growth [19] | growth [20]
O=C(Nc1ccccc1)Nc1ccc(C(=O)/C=C/c2ccc(N3CCCC3)cc2)cc1 | 92.3% | 78% | 83.2% | 63% | 78.7% | 73.8% | 31.7% | 75.5% | 93.9% | 66.6% | 94.7% | 77.2% | 79.1% | 56.8% | 58.8% | 57.6% | 73.4% | 78.7% | 51.4% | 101%
Cc1cc(NN=C(c2ccc(O)cc2)c2ccc(O)cc2)c([N+](=O)[O-])cc1[N+](=O)[O-] | 31.9% | 99.2% | 59.1% | 54.2% | 27.3% | 40% | 15.4% | 11.8% | -5.42% (active) | 98.6% | 81.8% | 99.1% | 100% | 59.6% | 25.7% | 53.9% | 43.6% | 69.5% | 42.5% | 36.8%
Oc1c(CNCCNCc2cc(Cl)cc(Cc3ccccc3)c2O)cc(Cl)cc1Cc1ccccc1 | 17.4% | 9.76% (active) | 23.4% | 19.4% | 8.13% (active) | 45.1% | 43.7% | 13.9% | -3.97% (active) | 8.84% (active) | 24.2% | 13.2% | 8.23% (active) | 36.2% | 17.6% | 18.6% | 0.247% (active) | 2.22% (active) | 16% | 2.36% (active)
Cc1cc(-c2ccc(N=Nc3c(S(=O)(=O)O)cc4cc(S(=O)(=O)O)cc(N)c4c3O)c(C)c2)ccc1N=Nc1cc(S(=O)(=O)O)c2ccccc2c1O | 92.2% | 90% | 86.5% | 93.8% | 107% | 89.6% | 101% | 97.2% | 104% | 110% | 112% | 98% | 89% | 92.4% | 107% | 95.6% | 103% | 88.4% | 97.7% | 101%
C=C(C)[C@@H]1CC[C@]2(C(=O)OC)CC[C@]3(C)[C@H](CC[C@@H]4[C@@](C)(CCc5nn[nH]n5)[C@H](C(=C)C)CC[C@]43C)[C@@H]12 | -13.8% [100 µM] (active) | -19.9% [100 µM] (active) | 9.71% [100 µM] (active) | -72.7% [100 µM] (active) | -59.3% [100 µM] (active) | -39.8% [100 µM] (active) | -25.3% [100 µM] (active) | 2.03% [100 µM] (active) | -8.74% [100 µM] (active) | -62.9% [100 µM] (active) | 0.51% [100 µM] (active) | 14.5% [100 µM] | -52% [100 µM] (active) | -76.9% [100 µM] (active) | -78.3% [100 µM] (active) | -23.1% [100 µM] (active) | -35.2% [100 µM] (active) | -65% [100 µM] (active) | -5.16% [100 µM] (active) | -9.37% [100 µM] (active)
Cc1cnc(N)nc1OCC(C)(C)CNC(=O)c1cccc(-c2ccc(S(=O)(=O)Nc3ccc4c(c3)N(C(=O)C3CC3)CCC4)cc2)c1 | 48.6% | 59.3% | 84.2% | 59.7% | 53.9% | 53.5% | 65.4% | 49.9% | 90.6% | 55.5% | 77.4% | 34.3% | 80.7% | 68.1% | 74.6% | 67.5% | 55.3% | 75.2% | 46.6% | 96.4%
COc1ccc(-c2cc(-c3ccc(Cl)cc3)nc(NCCCCNc3ccnc4cc(Cl)ccc34)n2)cc1 | 86.4% | 75% | 94.4% | 78.1% | 89.7% | 46.2% | 80% | 91.8% | 73.5% | 30.4% | 98.8% | 0.414% (active) | -18% (active) | 73.4% | 26.5% | 86.5% | 83.8% | 64.8% | 3.17% (active) | 34.6%
N#C/C(C(=O)c1ccccc1)=C1/C(=O)Nc2ccc(Br)cc21 | 94.4% | 96.6% | 101% | 84.1% | 105% | 109% | 99.1% | 104% | 101% | 113% | 108% | 91.3% | 96.7% | 95.5% | 111% | 103% | 100% | 94.7% | 97.9% | 107%
COc1cc(C)cc2oc3oc(=N)c(C(=O)c4ccccc4)cc3c(=O)c12 | 108% | 103% | 98% | 106% | 105% | 94.9% | 96.8% | 109% | 106% | 124% | 111% | 97.5% | 91.8% | 98.2% | 108% | 94.4% | 106% | 96.4% | 111% | 99.7%
CCOC(=O)c1ccc2nc(-c3c(C)nn(-c4ccccc4)c3N3CCOCC3)[nH]c2c1 | 95.2% | 73.3% | 102% | 85.6% | 97% | 79.8% | 87.2% | 94.5% | 104% | 114% | 105% | 91.2% | 98.7% | 69.9% | 92.1% | 94.3% | 96.2% | 95.8% | 106% | 89.3%
COc1ccc(/C=C(/C(=O)c2ccc(Cl)cc2)C(=O)C(F)(F)F)cc1 | 91.4% | 99.9% | 77.7% | 91.9% | 109% | 101% | 74.8% | 92% | 99.1% | 110% | 99.2% | 92.1% | 107% | 110% | 104% | 96.8% | 96.2% | 108% | 99.3% | 120%
C[C@H]1[C@H](C)CC[C@]2(COC(=O)CCC(=O)O)CC[C@]3(C)C(=CC[C@@H]4[C@@]5(C)CCCNC(C)(C)[C@@H]5CC[C@]43C)[C@H]12 | 62.8% [100 µM] | 76.3% [100 µM] | 86.8% [100 µM] | 49.1% [100 µM] | 66.8% [100 µM] | -7.31% [100 µM] (active) | 53.5% [100 µM] | 70.9% [100 µM] | 55.6% [100 µM] | 69.1% [100 µM] | 79.8% [100 µM] | 48.9% [100 µM] | 77.1% [100 µM] | 45.1% [100 µM] | 53% [100 µM] | 62.5% [100 µM] | 59.1% [100 µM] | 50.9% [100 µM] | 78.5% [100 µM] | 92% [100 µM]
O=S(=O)(/N=c1/n(-c2ccccc2)nc2n1CCN2C1=NCCN1)c1ccc(-c2ccccc2)cc1 | 101% | 101% | 104% | 99.1% | 94.8% | 82.3% | 106% | 90.1% | 89% | 109% | 108% | 88.6% | 112% | 86.2% | 87.9% | 91.7% | 97.7% | 93.1% | 103% | 106%
OC(c1ccc(Cl)cc1)(c1ccc(Cl)cc1)C(O)(c1ccc(Cl)cc1)c1ccc(Cl)cc1 | 53.1% | 54.6% | 46.4% | 65.1% | 26.6% | 24.7% | 41.6% | 44.9% | 31.9% | 45% | 61.3% | 32.4% | 70.9% | 39.8% | 16.2% | 38.9% | -2.57% (active) | 87.2% | 64.7% | 35.6%
CCN(CC)c1ccc(/C=C/c2ccc3cc(C)ccc3[n+]2CC)cc1 | -1.98% (active) | 21.4% | 35.9% | 4.01% (active) | -48.4% (active) | -17.5% (active) | -27.7% (active) | 8.77% (active) | 16.2% | -21.7% (active) | 20.1% | 6.51% (active) | -2.01% (active) | 21.3% | 11.8% | 27.7% | -22% (active) | 11.5% | -19% (active) | 2.07% (active)
Cc1nc(-c2ccccc2)sc1CC#N | 106% | 93.1% | 101% | 102% | 103% | 99.2% | 94.6% | 100% | 104% | 122% | 116% | 94.2% | 128% | 116% | 118% | 106% | 101% | 111% | 123% | 125%
COc1ccc(C2=C(c3cn(C)c4ccccc34)C(=O)OC2)cc1OC | 54.6% | 70.3% | 65.5% | 31.5% | 29.6% | 16.4% | 13.3% | 42.3% | 41.2% | 12.6% | 48.7% | 18% | 35.4% | 49.8% | -7.01% (active) | 52.1% | 23% | -12.2% (active) | 79.7% | 50%
